Laboratory results: PubChem BioAssay (NCATS)
Results filed as inconclusive are left out. Active and inactive are the calls of the source. The call rests on the fitted dose curve. Square brackets hold non-standard residues; d marks the D form. Peptide text beside a SMILES is read from it. * marks the point of attachment. Nle = CCCC[C@H](N)C(=O)O; Cbz = O=C(OCc1ccccc1)*; CH2Cl = ClC*

assay: Confirmatory qHTS for VERO E6 Cytotoxicity Assay: Counterscreen for SARS-CoV-2 CPE Assay (AID 1508605); settings: cell viability luminescence; series mostly up to 20 µM; activity change, negative = cytotoxic: at the top concentration; further: nearly all actives have a fitted effect of over 60% in size
On the % scale 0 is the no-effect control and ±100 the full control effect; potency means the concentration at half of the fitted maximal effect.

| Compound | activity change, negative = cytotoxic | Potency |
| --- | --- | --- |
| COc1ccc(NS(=O)(=O)c2sc3ccc(Cl)cc3c2C)cc1N1CCNCC1 | -12.9% (inactive) | – |
| c1ccc(-c2ccc(CNc3nc(-c4ccccn4)nnc3-c3ccccc3)cc2)cc1 | – | 0.501 µM (active) |
| CCC(C)C(=O)OC12C(OC(C)=O)C(C)C3(O)C(C=C(CO)CC4(O)C(=O)C(C)=CC43)C1C2(C)C (centres undefined) | -11% [at 10 µM] (inactive) | – |
| CCC(C)C(=O)OC1C(C)C2(O)C(C=C(CO)CC3(O)C(=O)C(C)=CC32)C2C(C)(C)C12OC(=O)C(C)C (centres undefined) | -1.35% [at 10 µM] (inactive) | – |
| COc1ccc(-c2csc(NC(=O)[C@H]3CCCCN3S(=O)(=O)c3ccc(C)cc3)n2)cc1 | 4.47% (inactive) | – |
| CCC(C)CNCC(=O)N1CCC2SC=CC2C1COc1cccc(C)c1 (centres undefined) | -18.4% (inactive) | – |
| CC1OC2OC3C(OCC(O)C3O)OC(=O)C34CCC(C)(C)CC3C3=CCC5C6(C)CC(O)C(OC7OC(CO)C(O)C(O)C7OC7OCC(OC(=O)CC(C)(O)CC(=O)OC1C(OC1OCC(O)C(O)C1O)C2O)C(O)C7O)C(C)(CO)C6CCC5(C)C3(C)CC4O (centres undefined) | – | 1.56 µM (active) |
| COc1ccc2c(c1)CN(C(=O)CCN1CCC(Cc3ccccc3)CC1)CCS2 | -11% [at 10 µM] (inactive) | – |
| CCCC[C@@H](C=O)NC(=O)[C@H](CC(C)C)NC(=O)[C@H](CC(C)C)NC(C)=O (Ac-Leu-Leu-[Nle]-aldehyde) | -5.12% (inactive) | – |
| C[C@H](NC(=O)[C@H](Cc1ccccc1)NC(=O)OCc1ccccc1)C(=O)CF | 4.12% (inactive) | – |
| COC(=O)Nc1cc(Nc2cc(NC3CC3)c3ncc(C#N)n3n2)c(Cl)c(N2CCN(C)CC2)c1 | – | 2.51 µM (active) |
| CC(C)c1cccc2c(-c3ccccc3)cc(-c3ccc(-c4ccc(C(=O)O)cc4)[nH]3)nc12 | -28% (inactive) | – |
| Cc1ccc(-c2c(C(=O)CCl)n(CCCO)c3ncnc(N)c23)cc1 | -16.4% (inactive) | – |
| COc1cc2nc(N3CCCCC3)nc(NC3CCN(Cc4ccccc4)CC3)c2cc1OC | – | 10 µM (active) |
| C[C@@H]1CN(CC(=O)N2CC(C)(C)c3ncc(Cc4ccc(F)cc4)cc32)[C@@H](CN2CCOC[C@H]2C)CN1 | -11.4% (inactive) | – |
| C/C=C(\C)C(=O)OC1C(C)C2(O)C3C=C(C)C(=O)C3CC(CO)=CC2C2C(C)(C)C12OC(C)=O (centres undefined) | -11% [at 10 µM] (inactive) | – |
| O[C@H]1[C@H]2c3cc4c(cc3CN3CCC(=C[C@@H]1O)[C@H]23)OCO4 | – | 3.16 µM (active) |

| Compound | activity change, negative = cytotoxic | Potency |
| --- | --- | --- |
| CCC[C@@H](NC(=O)N1C(=O)C(CC)(CC)[C@@H]1Oc1ccc(C(=O)N2CCN(C)CC2)cc1)c1ccc2c(c1)OCO2 | -5.5% (inactive) | – |
| CSc1ccc(C(=O)/C=C/c2cc(C)c(OC(C)(C)C(=O)O)c(C)c2)cc1 | -15.5% [at 40 µM] (inactive) | – |
| CCCc1cc(C)[nH]c(=O)c1CNC(=O)c1cc(-c2ccnc(N3CCN(C)CC3)c2)cc2c1cnn2C(C)C | -18.7% (inactive) | – |
| COc1cc(N(C)CCN(C)C)c(N)cc1Nc1nccc(-c2cn(C)c3ccccc23)n1 | -7.12% (inactive) | – |
| CC1CCN(C(c2ccc(F)cc2)c2ccc(C(C)C(=O)O)cc2-c2ccc(C(F)(F)F)cc2)CC1 (centres undefined) | – | 11.2 µM (active) |
| Cc1nc2ccc(Oc3ccc(F)cc3)cc2c(=O)n1C[C@H]1CCCN(C(C)C)C1 | -6.31% (inactive) | – |
| CCCCCCCCC(=O)N[C@H](CN1CCCC1)[C@H](O)c1ccc2c(c1)OCCO2 | -23.1% (inactive) | – |
| C=C1C(=O)O[C@H]2C3=C(C)CCC[C@]3(C)C(=O)C[C@@H]12 | – | 10 µM (active) |
| COc1cc2nc(N3CCC(N4CCCCC4)CC3)nc(NC3CCCCCC3)c2cc1OC | – | 6.31 µM (active) |
| COc1cc(-n2cnc3cc(-c4ccc(Cl)cc4)sc3c2=O)ccc1OCCN1CCCC1 | -16.3% (inactive) | – |
| O=C(c1ccc(-c2ccc(Cl)cc2)o1)N(Cc1ccccn1)c1ccc(N2CCNCC2)cc1 | – | 11.2 µM (active) |
| CC#C[C@@H](CC(=O)O)c1ccc(OCc2cccc(-c3ccc(C(F)(F)F)cc3)c2)cc1 | -15.9% (inactive) | – |
| CC(C)C[C@H](NC(=O)CNC(=O)OCc1ccccc1)C(=O)N[C@@H](Cc1ccccc1)C(=O)CCl (Cbz-Gly-Leu-Phe-CH2Cl) | -30.4% (inactive) | – |
| CC(C)(C[C@@](O)(Cc1cc2ccncc2[nH]1)C(F)(F)F)c1cc(F)ccc1O | -24.4% (inactive) | – |
| C=C1Cc2c(Cl)cc3[nH]c4c5c3c2[C@@]2(O)[C@@H]1C[C@@H]2C(C)(C)O[C@H]5C1CC[C@@]2(O)[C@@]35O[C@@H]3[C@H]3OC(C)(C)[C@H]3O[C@H]5CC[C@]2(C)[C@@]41C (some centres undefined) | -15.6% [at 6.64 µM] (inactive) | – |
| COC(=O)CC[C@@H](C)C1CCC2C3CCC4C[C@H](OC(C)=O)CCC4(C)C3C[C@H](O)C21C (some centres undefined) | -2.3% (inactive) | – |
| CCN(CC)CCCS(=O)(=O)N[C@H](CCc1ccccc1)c1nc(Cc2ccc(Br)cc2)no1 | -13.7% (inactive) | – |
